This note sets out measurements from PubChem BioAssay (NCI).

The panel holds about 83,000 compounds, 20% with a hit somewhere; the sample as a whole holds those more often.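 Assay: single dose, 48 h. Readout: percent growth (0 = no net growth; negative = cell death). Active: <10.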 Unmarked numbers belong to inactive results. Activity calls are given as the source filed them.

The first assay has as its system SR leukemia. Nature of the assay: NCI-60 one-dose screen, 48 h (100 = growth as untreated, 0 = no growth, -100 = all killed). As to conditions: 10 µM unless noted.
With `O=[As](O)(O)c1ccccc1[As](=O)(O)O`, the growth is 91.3%.
The same measure, in the same setting: with `Clc1ccc(COC(Cn2ccnc2)c2ccc(Cl)cc2Cl)cc1` (centres undefined) the figure was -25.9% (active).
The same measure, in the same setting: as for `CN(C)C(=O)Oc1ccccc1`, the figure is 109%; as for `CC[C@H](C)[C@H](NC(=O)C12C3C4C1C1C2C3C41NC(C)=O)C(=O)N(C)[C@H](C[C@@H](OC(C)=O)c1nc(C(=O)N[C@@H](Cc2ccccc2)C[C@H](C)C(=O)OC)cs1)C(C)C` (some centres undefined), 16.6%.
Same read-out and setting: as for `COc1ccc(C(=O)c2sc3nc4c(cc3c2N)N2CCC4CC2)cc1OC`, the figure is 83.4%.
For `CCC(CC)CC1(C)CC2(C)CCOC2OO1` (centres undefined), the growth was 113%.
For `CCOC(=O)C(Cc1ccc(N(CCCl)CCCl)cc1)NC(=O)C(CC(C)C)NC(C)=O` (centres undefined), the growth is -13.9% (active).
Still for that read-out and setting: with `CCN(CCO)C(Cc1ccccc1)c1ccccc1` (centres undefined) the figure was 116%.
Take `C=CCc1cc2c(cc1OCC)OCO2`: the growth is 126%.
Consider `NC(=S)c1cn(C2OC(CO)C(O)C2O)c2ncnc(N)c12` (centres undefined), for which the growth was -50.4% (active).
With `Oc1ccc2c3c1OC1[C@@H](O)CC[C@@]4(O)[C@@H](C2)N(CC2CCC2)CC[C@]314` (some centres undefined), the growth is 99.5%.
The same measure, in the same setting: with `ClCCN(CCCl)c1ccc(OCc2ccccc2)cc1` the figure was -8.12% (active).
Same read-out and setting: as for `COC(=O)[C@@H](C)C[C@H](Cc1ccccc1)NC(=O)c1nc([C@@H](C[C@H](C(C)C)N(C)C(=O)[C@@H](NC(=O)[C@H]2CC(=O)CCN2C)C(C)C)OC(C)=O)sc1C(C)C`, the figure is 10.9%.
On the same count and under the same terms, as for `Nc1ccc2c(c1)oc1ccccc12`, the figure is 91%; as for `CNC(=O)Oc1ccc(C(C)(C)C)cc1OC(=O)NC`, 87.9%.
For the compound `COc1cc2c(cc1OCCCCn1c(-c3cccs3)nc3ccccc31)N=C[C@@H]1CCCN1C2=O`, the growth was 32%.
On to `CC[C@H](C)[C@H](NC(=O)C12C3C4C1C1C2C3C41NC)C(=O)N(C)[C@H](C[C@@H](OC(C)=O)c1nc(C(=O)N[C@@H](Cc2ccccc2)C[C@H](C)C(=O)OC)cs1)C(C)C` (some centres undefined), for which the growth was 20%.
Turning to `C[S+]1C=Cc2ccccc2C1c1ccc(Cl)cc1` (centres undefined), the growth is 93.4%.
The same measure, in the same setting: with `Clc1ccc(N2COOC3(OOC2)C2CC4CC(C2)CC3C4)cc1` the figure was 11.2%.
Still for that read-out and setting: as for `Nc1ccc2c(c1)Cc1cc(Br)ccc1-2`, the figure is 84.6%; as for `Cc1cc(N(CCCl)CCCl)ccc1/C=N\NC(=O)c1ccncc1`, 47.9%; as for `CCCC(C)C1(CC)C(=O)NC(=O)N(C)C1=O` (centres undefined), 95%.
Still for that read-out and setting: as for `CC(=O)c1ccc(C(=O)NCC2CCC3(CC2)OOC2(CCCCC2)OO3)cc1`, the figure is 39%.

The test system of another assay is RPMI-8226 leukemia. The description is as above. The following applies: 10 µM unless noted.
Turning to `O=[As](O)(O)c1ccccc1[As](=O)(O)O`, the growth was 109%.
On the same count and under the same terms, with `Clc1ccc(COC(Cn2ccnc2)c2ccc(Cl)cc2Cl)cc1` (centres undefined) the figure was 39.7%.
Consider `CN(C)C(=O)Oc1ccccc1`, for which the growth is 104%.
The same measure, in the same setting: with `CC[C@H](C)[C@H](NC(=O)C12C3C4C1C1C2C3C41NC(C)=O)C(=O)N(C)[C@H](C[C@@H](OC(C)=O)c1nc(C(=O)N[C@@H](Cc2ccccc2)C[C@H](C)C(=O)OC)cs1)C(C)C` (some centres undefined) the figure was 2.37% (active).
The same measure, in the same setting: with `COc1ccc(C(=O)c2sc3nc4c(cc3c2N)N2CCC4CC2)cc1OC` the figure was 51.4%; with `ClCCN(CCCl)c1ccc(/C=N\N=C\c2ccc(N(CCCl)CCCl)cc2)cc1`, 39.8%.
Same read-out and setting: with `CCOC(=O)C(Cc1ccc(N(CCCl)CCCl)cc1)NC(=O)C(CC(C)C)NC(C)=O` (centres undefined) the figure was 21%; with `CNCc1cccnc1`, 101%.
For the compound `CCN(CCO)C(Cc1ccccc1)c1ccccc1` (centres undefined), the growth is 98.9%.
On the same count and under the same terms, with `C=CCc1cc2c(cc1OCC)OCO2` the figure was 112%; with `NC(=S)c1cn(C2OC(CO)C(O)C2O)c2ncnc(N)c12` (centres undefined), -39.8% (active).
On the same count and under the same terms, with `Oc1ccc2c3c1OC1[C@@H](O)CC[C@@]4(O)[C@@H](C2)N(CC2CCC2)CC[C@]314` (some centres undefined) the figure was 103%; with `COC(=O)[C@@]1(O)C[C@H]2O[C@]1(C)n1c3ccccc3c3c4c(c5c6ccccc6n2c5c31)C(=O)NC4`, -39.6% (active).
The same measure, in the same setting: with `ClCCN(CCCl)c1ccc(OCc2ccccc2)cc1` the figure was 64.8%; with `N#CC1(C#N)C(c2ccc(N(CCCl)CCCl)cc2)OC23CCCCC2C1(C#N)C(=N)O3` (centres undefined), 96.2%.
With `COC(=O)[C@@H](C)C[C@H](Cc1ccccc1)NC(=O)c1nc([C@@H](C[C@H](C(C)C)N(C)C(=O)[C@@H](NC(=O)[C@H]2CC(=O)CCN2C)C(C)C)OC(C)=O)sc1C(C)C`, the growth is -3.35% (active).
Still for that read-out and setting: with `Nc1ccc2c(c1)oc1ccccc12` the figure was 79.3%; with `CNC(=O)Oc1ccc(C(C)(C)C)cc1OC(=O)NC`, 95.5%.
Regarding `COc1cc2c(cc1OCCCCn1c(-c3cccs3)nc3ccccc31)N=C[C@@H]1CCCN1C2=O`, the growth was -46.8% (active).
`CC[C@H](C)[C@H](NC(=O)C12C3C4C1C1C2C3C41NC)C(=O)N(C)[C@H](C[C@@H](OC(C)=O)c1nc(C(=O)N[C@@H](Cc2ccccc2)C[C@H](C)C(=O)OC)cs1)C(C)C` (some centres undefined): the growth is 3.54% (active).
The same measure, in the same setting: as for `COc1ccc(N(CC(=O)NCCC[Te]c2ccccc2)C(=O)CCSC2=C(C)C(=O)c3ccccc3C2=O)cc1`, the figure is -40.9% (active).
Same read-out and setting: as for `NC(=Nc1ccccc1)N[N+](=O)[O-]`, the figure is 104%.
Still for that read-out and setting: as for `C[S+]1C=Cc2ccccc2C1c1ccc(Cl)cc1` (centres undefined), the figure is 40.8%; as for `CN(C)CC(C(=O)Cc1ccccc1)c1ccccc1` (centres undefined), -4.6% (active).
As for `O=C1C=C2C(=CCOC2O)O1` (centres undefined), the growth is -19.1% (active).
Still for that read-out and setting: with `Clc1ccc(N2COOC3(OOC2)C2CC4CC(C2)CC3C4)cc1` the figure was 35.6%; with `Nc1ccc2c(c1)Cc1cc(Br)ccc1-2`, 79.8%.
Same read-out and setting: as for `O=c1[nH]c2ccc([N+](=O)[O-])cc2c(=O)o1`, the figure is 98.5%; as for `Cc1cc(N(CCCl)CCCl)ccc1/C=N\NC(=O)c1ccncc1`, 90.6%; as for `COC(=O)CCC1=C(C)c2cc3[n-]c(cc4nc(cc5[n-]c(cc1n2)c(CCC(=O)OC)c5C)C=C4C)cc3C.[Cd+2]`, -1.53% (active).
On to `CCCC(C)C1(CC)C(=O)NC(=O)N(C)C1=O` (centres undefined), for which the growth is 103%.
